According to PubChem BioAssay (NCATS):
Records with an inconclusive call do not appear. Activity calls are given as the source filed them. The call rests on the fitted dose curve; in most records, active means well fitted cell-killing curve with a large enough effect; inconclusive means small, poorly fitted or top-dose-only effect, or effect the other way; inactive means flat fitted curve, though single readings scatter.

Assays:
Assay in all cases: Primary qHTS to identify gynecologic anti-cancer compounds using libraries of approved drugs and bioactive compounds (AID 1345084); further: nearly all actives have a fitted effect of over 55% in size
C33A = conditions: Gynecologic cancer cell panel viability, ATPlite luminescence, 48 h; series mostly up to 57.5 µM
Summary of the method: (§1)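 Cells, 1,000 per well, plated 16 h, then exposed 48 h at 37 C to compounds. Viability by ATPlite luminescence after 15 min at room temperature.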

CAOV3 = conditions: Gynecologic cancer cell panel viability, ATPlite luminescence, 48 h; series mostly up to 57.5 µM
Summary of the method: as §1

CASKI = conditions: Gynecologic cancer cell panel viability, ATPlite luminescence, 48 h; series mostly up to 57.5 µM
Summary of the method: as §1

Es-2 = conditions: Gynecologic cancer cell panel viability, ATPlite luminescence, 48 h; series mostly up to 57.5 µM
Summary of the method: as §1

HeLa = conditions: Gynecologic cancer cell panel viability, ATPlite luminescence, 48 h; series mostly up to 57.5 µM
Summary of the method: as §1

Hek293T = conditions: Gynecologic cancer cell panel viability, ATPlite luminescence, 48 h, control line for the selectivity index; series mostly up to 57.5 µM
Summary of the method: as §1

JEG-3 = conditions: Gynecologic cancer cell panel viability, ATPlite luminescence, 48 h; series mostly up to 57.5 µM
Summary of the method: as §1

OV90 = conditions: Gynecologic cancer cell panel viability, ATPlite luminescence, 48 h; series mostly up to 57.5 µM
Summary of the method: as §1

PA-1 = conditions: Gynecologic cancer cell panel viability, ATPlite luminescence, 48 h; series mostly up to 57.5 µM
Summary of the method: as §1

Tov-21-G = conditions: Gynecologic cancer cell panel viability, ATPlite luminescence, 48 h; series mostly up to 57.5 µM
Summary of the method: as §1

Tov112D = conditions: Gynecologic cancer cell panel viability, ATPlite luminescence, 48 h; series mostly up to 57.5 µM
Summary of the method: as §1

Measured: Potency

C[C@@H]1CC[C@]2(C(=O)O)CC[C@]3(C)C(=CCC4[C@@]5(C)C[C@@H](O)[C@H](O)[C@@](C)(CO)C5CC[C@]43C)C2[C@]1(C)O (stereo partly specified)
inactive: all assays above

C=C1C(=O)OC2C1C(O)CC1(C)C(O)CCC(C=O)C21 (stereo unspecified)
inactive: all assays above

c1ccc(N2CCN(CCc3nn[nH]n3)CC2)cc1
inactive: all assays above

CC(C)=CCC(O)/C(C)=C/CO[C@@H]1O[C@H](CO)[C@@H](O)[C@H](O)[C@H]1O (stereo partly specified)
inactive: all assays above

C/C(=C/CO)CC[C@@H]1[C@@](C)(O)CCC2C(C)(C)CCC[C@]21C (stereo partly specified)
inactive: all assays above

C[C@H](C/C=C/C(C)(C)O)[C@H]1CC[C@@]2(C)[C@@H]3[C@@H](O[C@@H]4O[C@H](CO)[C@@H](O)[C@H](O)[C@H]4O)C=C4C(CC[C@H](O)C4(C)C)[C@]3(C=O)CC[C@]12C (stereo partly specified)
inactive: all assays above

CN(C)CC1CCOC1(c1ccccc1)c1ccccc1 (stereo unspecified)
inactive: all assays above

CC(=O)C=C=C1C(C)(C)CC(O[C@@H]2O[C@H](CO)[C@@H](O)[C@H](O)[C@H]2O)CC1(C)O (stereo partly specified)
inactive: all assays above

NCc1c[nH]c(=S)n1[C@@H]1CCc2c(F)cc(F)cc2C1
inactive: all assays above

OC[C@H]1O[C@@H](O[C@H]2[C@H](OCc3ccccc3)O[C@H](CO[C@@H]3OC[C@@H](O)[C@H](O)[C@H]3O)[C@@H](O)[C@@H]2O)[C@H](O)[C@@H](O)[C@@H]1O
inactive: all assays above

CC(C)[C@@H]1C(=O)N(S(C)(=O)=O)[C@@H]2CCN(C(=O)/C=C/CN3CCCCC3)[C@H]21
inactive: all assays above

COc1ccc(CCO[C@@H]2CCCC[C@H]2N2CC[C@@H](O)C2)cc1OC
inactive: all assays above

CC1=CCC(C(C)(C)O[C@@H]2O[C@H](CO[C@@H]3O[C@@H](C)[C@H](O)[C@@H](O)[C@H]3O)[C@@H](O)[C@H](O)[C@H]2O)CC1 (stereo partly specified)
inactive: all assays above

COc1nc2sc(C(=O)NC3CC3)c(N)c2c(C)c1Cl
inactive: all assays above

CC(=O)O[C@H]1C[C@@](O)(C(C)C)C2[C@@H](OC(=O)c3ccc(O)cc3)C[C@@]3(C)O[C@H]3C[C@]21C (stereo partly specified)
inactive: all assays above

COC1=CC(=O)CC(C)C12Oc1cc(OC)cc(O)c1C2=O (stereo unspecified)
inactive: all assays above
